Results published in PubChem BioAssay AID1851 (National Center for Advancing Translational Sciences (NCATS), 2009).
The campaign covered roughly 16,000 compounds. About 5,700 (36%) were called active. Roughly 24% stayed inconclusive and do not appear here. Some of the results follow. Unmarked numbers belong to inactive results. The call rests on the fitted dose curve; in most records, active means well fitted curve in the direction sought with a large enough effect; inconclusive means small, poorly fitted or top-dose-only effect, or effect the other way; inactive means no such curve, though single readings can be large or run the other way.

target: Cytochrome P450 1A2 (Homo sapiens) (UniProt P05177); experiment: Cytochrome panel assay with activity outcomes; conditions: recombinant CYP, pro-luciferin dealkylation, luminescence, p450-cyp1a2; series mostly up to 57.1 µM
Protocol: The P450 gene superfamily is involved in the metabolism and clearance of xenobiotics. This assay used various human CYP P450 isozymes to measure the dealkylation of various pro-luciferin substrates to luciferin. The luciferin is then measured by luminescence after the addition of a luciferase detection reagent. Pro-luciferin substrate concentration in the assay was equal to its KM for its CYP P450 isozyme. Inhibitors and some substrates limit the production of luciferin, and decrease measured luminescence.
NCGC Assay Protocol Summary:
1, Reagent, 2 uL, Isozyme and Pro-Luciferin
2, Library compounds, 23 nl, 40 uM to 0.24 nM dilution series
3, Controls, 23 nl, Isozyme specific inhibitor
4, Reagent, 2 uL, NADPH regeneration solution
5, Incubation time, 60 min, Isozyme specific temperature
6, Reagent, 4ul, Detection reagent
7, Incubation time, 20 min, Isozyme specific temperature
8, Detection, 1 sec, ViewLux luminescent read
The luciferase-based P450-GloTM Screening Systems were obtained from Promega (Madison, WI) for CYP 1A2 (V9770), CYP 2C9 (V9790), CYP2 C19 (V9880), CYP 2D6 (V9890), and CYP 3A4 Luciferin-PPXE (V9910) and were adapted for 1,536-well microplates and an automated protocol. The control compounds furafylline for 1A2 (F124), sulfaphenazole for CYP 2C9 (S0758), ketoconazole for CYP 2C19 (K1003), quinidine for 2D6 (Q3625), and ketoconazole for 3A4 (K1003) were purchased from Sigma Aldrich (St. Louis, MO). Recombinant P450 enzymes were obtained from baculovirus constructs expressed in insect cells (BD/Gentest).
Medium-binding white solid Kalypsys plates used. Mixtures kept on ice. 1A2: 10 nM 1A2, 100 uM Luc-ME, 100 mM KPO4; 2C9: 10 nM 2C9, 100 uM Luc-H, 25 mM KPO4; 2C19: 5 nM 2C19, 10 uM Luc-H EGE, 50 mM KPO4; 2D6: 5 nM 2D6, 30 uM Luc-ME EGE, 100 mM KPO4; 3A4: 10 nM, 25 uM Luc-PPXE. All amounts are reflected in their final concentration, working concentration is 2x.
NADPH regeneration solution: 1.3 mM NADP+, 3.3 mM glucose-6-phosphate, 3.3 mM MgCl2, 0.4 U/mL glucose-6-phosphate dehydrogenase for all isozymes, 200 mM KPO4 for 3A4. Mixture prepared at RT but kept on ice during automated run.
RT incubation in auxilliary plate hotel for 1A2, 2D6, and 3A4; 37C for 2C9 and 2C19.
Keywords: P450, CYP1A2, CYP2C19, CYP2C9, CYP2D6, CYP3A4, Luciferase, MLSMR, MLSCN, NIH Roadmap, qHTS, NCGC
On the % scale 0 is the no-effect control and ±100 the full control effect.

Sequence of Cytochrome P450 1A2 (Homo sapiens) (P05177 whole entry, looked up): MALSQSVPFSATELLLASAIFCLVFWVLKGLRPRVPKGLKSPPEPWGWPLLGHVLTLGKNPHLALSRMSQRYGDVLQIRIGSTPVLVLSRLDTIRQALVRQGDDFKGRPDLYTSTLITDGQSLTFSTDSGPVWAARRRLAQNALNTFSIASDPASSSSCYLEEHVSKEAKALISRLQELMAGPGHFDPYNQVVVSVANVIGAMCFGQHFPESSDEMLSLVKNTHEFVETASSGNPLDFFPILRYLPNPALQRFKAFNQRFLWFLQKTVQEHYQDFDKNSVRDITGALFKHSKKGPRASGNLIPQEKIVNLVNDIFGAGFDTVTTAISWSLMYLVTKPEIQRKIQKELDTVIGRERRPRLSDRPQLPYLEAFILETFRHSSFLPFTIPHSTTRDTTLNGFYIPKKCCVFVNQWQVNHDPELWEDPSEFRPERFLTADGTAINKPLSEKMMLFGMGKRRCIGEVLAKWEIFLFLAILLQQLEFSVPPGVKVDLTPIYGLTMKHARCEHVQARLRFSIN

Compound	AC50	activity, negative = inhibition
C/C(=N\NC(=O)Cc1ccc(Cl)cc1)c1ccccn1	4470 nM (active)	
COc1ccc2[nH]cc(CCNc3nc(-c4ccc(N(C)C)cc4)nc4ccccc34)c2c1	1260 nM (active)	
CC/C(=N/Nc1ccccc1)c1cnnc(SC)n1	10000 nM (active)	
Cc1ccc(C(=O)Nc2nc3ccccc3n3nnnc23)cc1	2510 nM (active)	
CC(C)CN(C)c1nc(N)c(C(=O)N=C(N)N)nc1Cl	794 nM (active)	
Cc1cc2c(nc1C)CCCCN2C[C@H](C)O/N=C\[C@@H](C)[C@H](OCc1ccccc1)C(C)C		-17.4% [at 11.4 µM]
COc1ccccc1-c1cc(Nc2ccc(F)cc2)ncn1	2000 nM (active)	
Cn1c(SC2=CS(=O)(=O)c3ccccc32)nc2ccccc21	6310 nM (active)	
c1ccc(C(c2ccccc2)N2CC[C@@]3(CCCNC3)C2)cc1	inactive	
CN1CCc2c(c3ccccc3n2Cc2ccccc2)C1	5010 nM (active)	
Oc1c(Cl)cc(C(c2cc(Cl)c(O)c(Cl)c2)C(c2cc(Cl)c(O)c(Cl)c2)c2cc(Cl)c(O)c(Cl)c2)cc1Cl	794 nM (active)	
CCC1C(=O)N=C(SCC(=O)Nc2ccc(C(=O)OC)cc2)NC1=O (configuration not stated)	15800 nM (active)	
Cc1cccc(CCNc2nc3ccccc3n3nnnc23)c1	891 nM (active)	
N#[N+]c1ccc(Nc2ccccc2)cc1		-12.6% [at 11.4 µM]
Nc1c(C(=O)NCc2ccccc2)sc2nc3c(cc12)C(=O)CCC3	20000 nM (active)	
CCC/C=C(\CCC)C(NS(=O)(=O)c1ccc(C(F)(F)F)cc1)c1ccc(C(=O)OC)cc1 (configuration not stated)	inactive	
Cc1ccc(C(C2C(=O)CC(C)(C)CC2=O)C2C(=O)CC(C)(C)CC2=O)s1	inactive	
Cn1c(=O)c(-c2cccc(Cl)c2)nc2cncnc21	501 nM (active)	
Cc1ccc(C)c(-c2cc(C(=O)NCc3cccs3)c3ccccc3n2)c1	2240 nM (active)	
COc1cc(C(=O)NCC(c2cccnc2)N2CCN(C)CC2)cc(OC)c1OC (configuration not stated)	20000 nM (active)	
O=C(O)c1cccnc1C(=O)O	inactive	
CC(=O)O[C@]1(C(C)=O)CC[C@@H]2[C@@H]3C=C(C)C4=CC(=O)CC[C@@]4(C)[C@H]3CC[C@]21C	inactive	
Sc1ccc2ccccc2c1CNCc1ccccc1	1260 nM (active)	
CC(=O)N(C[C@@H](C)C(=O)O)c1c(I)cc(I)c(N)c1I	inactive	
COc1ccc(NC(=O)C2(c3ccc(NC(=O)c4ccc(OC(C)=O)cc4)cc3)CCCC2)cc1	inactive	

Compound	AC50	activity, negative = inhibition
COc1ccc2[nH]cc(CCNc3ccnc(-c4ccccc4C)n3)c2c1	316 nM (active)	
COc1ccc(-n2c(=O)c(-c3cn(C)c4ccccc34)nc3cncnc32)cc1	316 nM (active)	
C[N+](C)(C)CCCCCNCC12CC3CC(CC(C3)C1)C2	inactive	
O=[N+]([O-])c1ccc(Nc2nc3ccccc3s2)cc1		-20% [at 11.4 µM]
C/C=C\C(=O)N(CC)c1ccccc1C	inactive	
COc1cc(CNn2nnnc2N)ccc1OCc1c(Cl)cccc1Cl	7080 nM (active)	
O=C(Oc1ccccc1)N1CCC2(CC1)CN(c1ccccn1)C2	inactive	
CS(=O)(=O)Nc1ccc(S(=O)(=O)N2CCOCC2)cc1	inactive	
CCN(CC)CCNc1ccc(CO)c2sc3ccccc3c(=O)c12	126 nM (active)	
COc1ccc(S(=O)(=O)N(C)CC(=O)NCc2ccco2)cc1	inactive	
CCC(=O)Nc1ccc(/C(C)=N\NS(=O)(=O)c2ccc(C)cc2)cc1	25100 nM (active)	
COc1cccc(-c2cc(NCCc3c[nH]c4ccc(OC)cc34)ncn2)c1	794 nM (active)	
CN(C)Cc1ccccc1-c1nc(NCc2ccccc2)c2ccccc2n1	1260 nM (active)	
CCCc1cc(=O)oc2c(CN3CCOCC3)c(O)ccc12	14100 nM (active)	
O=C(O)C(Cc1ccccc1-c1ccccc1)C(=O)O		-6.71% [at 11.4 µM]
CCn1nccc1C(=O)Nc1nc2ccccc2n1CCN1CCCCC1	inactive	
CCC(C)NS(=O)(=O)c1ccc(OCC(=O)Nc2ccc3c(c2)OCCO3)cc1 (configuration not stated)	inactive	
CCN1CCN(c2nc3ccccc3nc2C(C#N)C(=O)OC2CCCCC2)CC1 (configuration not stated)	inactive	
c1cncc(CNc2ncncc2-c2ccc3c(c2)OCO3)c1	398 nM (active)	
C[C@@]12C=CC(=O)C=C1CC[C@@H]1[C@@H]2[C@H](O)C[C@]2(C)[C@@H]1CC[C@]2(O)C(=O)CO		-4.7% [at 25.6 µM]
CCOC(=O)c1cnc(-c2ccccc2)nc1Oc1cccc(Cl)c1	2510 nM (active)	
C[C@@H](C(=O)Nc1ccc2ccccc2c1)[C@H]1C[C@]1(C)[C@H](NS(=O)(=O)c1ccc2ccccc2c1)c1ccccc1	inactive	
CN(N=O)c1ccc(/C=C\c2ccnc3ccccc23)cc1	158 nM (active)	
CCn1c(=O)cc(SCC(=O)Nc2cc(OC)c(OC)c(OC)c2)c2ccccc21	inactive	
CC(C)(C)C(=O)NC(Nc1cccc2cccnc12)C(Cl)(Cl)Cl (configuration not stated)	20000 nM (active)	

Compound	AC50	activity, negative = inhibition
COc1ccc(Oc2ncc3nc(-c4cn(C)c5ccccc45)c(=O)n(C4CC4)c3n2)cc1	12600 nM (active)	
COc1cccc(OC)c1OCCCN1CCOCC1	inactive	
CCC(CC)C(=O)Nc1ccc(C)c(O)c1	12600 nM (active)	
COc1ccc(C(=O)N2CCC3(CC2)CCN(c2ncccn2)CC3)cc1	inactive	
CC(C)=CCC/C(C)=C/CO/N=C1/C[C@@H](O)[C@@H](O)[C@@H]2[C@@H]3C(=O)N(C4CCCCC4)C(=O)[C@H]3CC[C@@H]12		-3% [at 11.4 µM]
O=C1C(=O)N(Cc2ccc(Cl)c(Cl)c2)c2ccccc21	12600 nM (active)	
CCC[C@@H]1C[C@@]1(CCC)C(NS(=O)(=O)c1cccc2cccnc12)c1ccc(Cl)cc1 (some centres not stated)	inactive	
Cc1n[nH]c(=O)nc1NCc1ccccc1Cl	inactive	
CC1CCC(O)([C@](C)(C(=O)O)c2ccccc2)CC1 (some centres not stated)		-4.6% [at 11.4 µM]
O=[N+]([O-])c1ccc(N/N=C\c2cccn2-c2ccccc2)nc1	3550 nM (active)	
CCOc1ccc(NC(=O)Cn2nnc(C(=O)NCc3ccccc3OC)c2N)cc1	inactive	
COc1ccc(CNCCC(c2ccc(OC(C)C)cc2)C(C)C)cc1OC (configuration not stated)	inactive	
CC1CCCC(C)N1CC(O)COCC1COc2ccccc2O1 (configuration not stated)	inactive	
Cn1cc(C2=C(c3ccc(Cl)cc3Cl)C(=O)NC2=O)c2ccccc21	3160 nM (active)	
CCCC(=O)Nc1nc2nc(-c3ccccc3)cc(-c3ccccc3)n2n1	2510 nM (active)	
CCCS(=O)(=O)N1CCCC(C(=O)NCCCN2CCN(c3ccc(F)cc3)CC2)C1 (configuration not stated)	inactive	
CCCC(CCC)C(=O)NNc1cc(=O)c2c(=O)n(C)c(=O)n(C)c2[nH]1	inactive	
CS(=O)(=O)N1CCC2(CCN(Cc3ccncc3)CC2)CC1	inactive	
COC(=O)Nc1ccc2[nH]cc(CCNC(C)=O)c2c1	316 nM (active)	
CC(C)(C)NCC[C@@H](O)c1cc(C(F)(F)F)nc2c(C(F)(F)F)cccc12		-9.91% [at 2.29 µM]
CC(=O)OC[C@@H]1O[C@H](CCO/N=C\[C@@H](C)[C@H](OCc2ccccc2)C(C)C)C=C[C@@H]1OC(C)=O		9.09% [at 11.4 µM]
CNC(=O)/C=C1\NC(C)(C)Cc2c1ccc1ccccc21	6310 nM (active)	
CSc1ccc(Cl)c(C(=O)NCCOc2cc(C)ccc2C(C)C)c1	2240 nM (active)	
Cn1c(=O)c2[nH]c([C@@H]3CC(=O)C[C@H](c4nc5c([nH]4)c(=O)n(C)c(=O)n5C)N3)nc2n(C)c1=O		-18.2% [at 2.29 µM]
COc1ccccc1CNc1nc(-c2ccc(N(C)C)cc2)nc2ccccc12	2510 nM (active)	

Compound	AC50	activity, negative = inhibition
c1ccc(Nc2ncncc2-c2ccc3c(c2)OCO3)cc1	316 nM (active)	
Cc1cc(N)n2ncc(-c3ccc(Cl)cc3)c2n1	1260 nM (active)	
CC(C)=CCc1c2c(c3occ(-c4ccc(O)c(O)c4)c(=O)c3c1O)C=CC(C)(C)O2		-3.01% [at 2.29 µM]
Nc1nc(=O)c2[nH]cnc2n1O		-12.4% [at 11.4 µM]
CC/C=C\CC[C@H](OC(=O)c1ccc(Br)cc1)C1=CCCCC1=O		1.86% [at 11.4 µM]
COc1ccccc1CN1CC2(CCN(C(=O)c3cnccn3)CC2)C1	inactive	
CC1=CC(=O)C=CC1(C)C(Cl)(Cl)Cl (configuration not stated)	inactive	
COc1cc(C2C(C#N)=C(N)OC3=C2C(=O)CCC3)cc(OC)c1OC(=O)N1CCOCC1 (configuration not stated)	inactive	
NCCSSCCN	inactive	
C=CC[C@@H]1C=C[C@H](O/N=C2\c3cc(OC)ccc3O[C@H](c3cccc(OC)c3)[C@H]2O)[C@H](CO)O1		-7.04% [at 11.4 µM]
CCNc1ncc2nc(-c3cccs3)c(=O)n(C)c2n1	1580 nM (active)	
C/C(=N\NC(=O)c1cccc(F)c1)c1ccc(Br)s1	631 nM (active)	
NC(N)=NC(N)=Nc1ccc(S(N)(=O)=O)cc1		-9.8% [at 11.4 µM]
Cc1c(Cl)cccc1Nc1ccccc1C(=O)O	3160 nM (active)	
CN(C)c1ncc2nc(-c3cccs3)c(=O)n(C[C@H]3CCCO3)c2n1	1580 nM (active)	
COc1ccccc1CN1CC2(CCN(C(=O)c3ccncc3)CC2)C1	inactive	
CC(C)OCCCNC(=O)C1CC(=O)N(C2CCCCCCC2)C1 (configuration not stated)	inactive	
COc1ccccc1/C=C/C(=O)c1ccc(Cl)cc1	3550 nM (active)	
CCOc1cc(/C=N/NC(=O)CN2CCCCC2)ccc1OCc1ccccc1	inactive	
N#C/C(=C(/O)CN1CCCCC1)c1nc(-c2ccc(Cl)cc2)cs1	6310 nM (active)	
CC(C)COP(=O)(c1ccc(N(C)C)cc1)C(O)c1ccccc1F (configuration not stated)	inactive	
CC1CCN(c2cc(N3CCC(C)CC3)c([N+](=O)[O-])cc2/C=C(\C#N)c2nn(-c3ccccc3)c(N)c2C#N)CC1	inactive	
